# JMJD2A Tudor inh – inhibitors of human JMJD2A Tudor domain; O75164; AlphaScreen JMJD2A-Tudor / H3K4me3 peptide binding; Potency, µM (series often up to 114 µM), for inactives: at the highest dose activity change, negative = inhibition, most hits filed as inhibitors; hit rate 4.4% among 390,000; AID 504339; also: % is scaled to controls: 0 for no effect and ±100 for the full control effect; nearly all actives have a fitted effect of over 50% in size
# 12-LOX inh – inhibitors of human 12S-lipoxygenase ALOX12. P18054. hit rate 1.1% among 580,000. Potency, µM (highest dose often 108 µM), for the others: top-dose activity change, negative = inhibition, usual class: inhibitors. AID 1671190. purified 12hLO, xylenol orange hydroperoxide absorbance; also: % is scaled to controls: 0 for no effect and ±100 for the full control effect
#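 Hydroperoxide product was detected by ferrous iron/xylenol orange as the 573 to 405 nm absorbance ratio. Arachidonic acid at 40 uM (final) was turned over for 30 min at room temperature by 150 nM human 12hLO, pH 7.0 Hepes buffer, after 15 min compound preincubation.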
# Sfp PPTase inh – blocks B. subtilis Sfp PPTase activity; Biochemical Sfp PPTase activity, qHTS; AID 1490; Potency, µM, for inactives: largest response in the series, negative = inhibition, hits mostly inhibitors; hit rate 3.5% among 310,000; Q9F4F7;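 also: the enzyme is Sfp with the accession as filed and its product quenches rhodamine fluorescence; 0% = enzyme reaction without inhibitor and -100% = no enzyme wells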
#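 Buffer: 50 mM Hepes-Na pH 7.6, 10 mM MgCl2, 0.01% Nonidet P-40, 0.01% BSA. Enzyme 15 nM, pre-exposed to compound 15 min; substrates then added and fluorescence change tracked over 30 min.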
# BAZ2B block – blocks human BAZ2B; AlphaScreen BAZ2B-H3K14Ac peptide displacement; Potency, µM (doses to about 114 µM), without a hit: at the top dose activity change, negative = inhibition, actives largely listed as inhibitors; hit rate 4.4% among 360,000; also: % is scaled to controls: 0 for no effect and ±100 for the full control effect; nearly all actives have a fitted effect of over 60% in size
#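 Compounds, titrated to a top concentration of 110 uM, were incubated 30 min at room temperature with preformed BAZ2B/acetyl-K14 H3 peptide complex (50 nM each). Proximity signal was measured by AlphaScreen after 20 min with beads.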
# G9a inh – inhibitors of human histone lysine methyltransferase G9a; G9a H3K9 monomethylation, AlphaScreen, 2 h; AID 504332; hit rate 8.8% among 350,000; Potency, µM (titrated, usually from 102 µM), without a hit: at the top dose activity, negative = inhibition, actives largely listed as inhibitors; Q96KQ7; also: % is scaled to controls: 0 for no effect and ±100 for the full control effect; nearly all actives have a fitted effect of over 75% in size
# Target sequence (Q96KQ7 913-1193 limits assumed): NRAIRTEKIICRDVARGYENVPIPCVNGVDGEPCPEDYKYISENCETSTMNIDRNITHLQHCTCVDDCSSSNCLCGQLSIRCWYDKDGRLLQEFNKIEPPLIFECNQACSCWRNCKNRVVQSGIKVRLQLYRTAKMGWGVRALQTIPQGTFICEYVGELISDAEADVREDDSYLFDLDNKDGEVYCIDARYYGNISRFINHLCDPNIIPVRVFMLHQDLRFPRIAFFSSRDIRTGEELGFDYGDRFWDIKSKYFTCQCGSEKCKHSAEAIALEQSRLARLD
#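 Compounds were preincubated with 20 nM G9a for 15 min, after which biotinylated H3K9 peptide (500 nM) and SAM (20 uM) started a 2 h room-temperature reaction. Monomethylated product was quantified by antibody-based AlphaScreen chemiluminescence.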
# HP1b chromo inh – HP1-beta chromodomain-methylated histone interaction inhibition; P83916; AlphaScreen HP1-beta / biotin-H3K9me3 peptide binding; Potency, µM (doses to about 114 µM), for the others: at the top dose activity change, negative = inhibition, hits mostly inhibitors; hit rate 0.56% among 390,000; AID 540317; also: nearly all actives have a fitted effect of over 70% in size
# Target sequence (P83916 whole entry, looked up): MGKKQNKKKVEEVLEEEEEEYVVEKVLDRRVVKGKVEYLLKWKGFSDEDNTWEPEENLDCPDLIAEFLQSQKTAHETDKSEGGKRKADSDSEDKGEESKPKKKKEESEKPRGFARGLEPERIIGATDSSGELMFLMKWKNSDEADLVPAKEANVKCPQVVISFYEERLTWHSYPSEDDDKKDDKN
#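 Compound inhibition of the preformed complex between 50 nM HP1-beta and 50 nM biotinylated H3K9me3 peptide was read by AlphaScreen. Buffer was PBS pH 7.4 with 0.01% Tween-20. Incubations ran 30 min at room temperature, with 10 ug/mL donor/acceptor beads.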
# * marks the source's active call; other numbers are inactive results; ? = inconclusive; nt = no result given; [ ] = dose if it differs, or a comment. Compounds with a hit are over-represented: about 8.7% of the library has one in this group of screens. Calls follow the shape of the dose curve; as a rule, active = well fitted curve in the direction sought with a large enough effect; inconclusive = small, poorly fitted or top-dose-only effect, or another doubt; inactive = no such curve, though single readings can be large; an effect the other way counts as inactive or inconclusive. Potency is read from the fitted curve at half-maximal effect.
SMILES,JMJD2A Tudor inh,12-LOX inh,Sfp PPTase inh,BAZ2B block,G9a inh,HP1b chromo inh
O=C(c1ccn[nH]1)N1[C@H]2CC[C@@H]1c1cnc(-c3ccccc3)nc1C2,nt,48.5%,nt,nt,nt,nt
Cc1cccc(C(=O)N2CCC3(CC2)c2nccn2-c2ccccc2CN3C)c1,nt,71.8%,nt,nt,nt,nt
C=C[C@H]1CN2CC[C@H]1C[C@@H]2CNC(=O)Nc1cccc(SC)c1,nt,32.5%[176 µM],nt,nt,nt,nt
COc1ccc(-c2cc([C@H]3CN4CC[C@H]3C[C@@H]4CNC(=O)Nc3cccc4ccccc34)n(C)n2)cc1OC,nt,0.2%,nt,nt,nt,nt
C/C(=N\NC(=S)Nc1ccccc1)c1c(O)n(C)c(=O)n(C)c1=O,17.8µM*,-8.3%,28.2µM*,-3.8%,1.26µM*,-8.1%
O=C1NC(=O)N(Cc2ccc(F)cc2)C(=O)/C1=C\c1ccc(N2CCCC2)cc1,?,6.0%,?,?,44.7µM*,-17.8%
Cc1ccc(NC(=O)c2cn(C)c3ccccc23)c2cccnc12,nt,-5.4%,nt,nt,nt,nt
O=C(O)C(Cc1cnc[nH]1)NS(=O)(=O)c1ccc(Br)cc1 (stereo not given),10µM*,?,-23.9%,-6.8%,39.8µM*,2.5%
O=S(=O)(O)c1cc(O)ccc1O,79.4µM*,4.4%,-3.3%,3.0%,10µM*,?
COC(=O)Cn1cc(C=C2C(=O)NC(=O)NC2=O)c2ccccc21,-13.0%,-18.9%,?,-8.7%,?,23.3%
CN1C(=O)C(=Cc2ccccc2OCCOc2ccc([N+](=O)[O-])cc2)C(=O)N(C)C1=O,?,?,70.8µM*,50.1µM*,10µM*,19.3%
CCOC(=O)c1c(C)n(Cc2ccccc2)c2ccc(OC(C)=O)cc12,nt,-0.8%,nt,nt,nt,nt
COc1ccc(C2=NCC(=S)Nc3ccc(Cl)cc32)cc1OC,-19.6%,73.3%,nt,nt,nt,14.9%
COc1ccc(NC(=O)N2[C@H]3CC[C@@H]2c2cnc(-c4ccc(F)cc4)nc2C3)cc1OC,nt,-11.2%,nt,nt,nt,nt
CCOP(=S)(OCC)Oc1cc(C)oc(=O)c1Cl,20µM*,?,8.91µM*,56.2µM*,8.91µM*,-8.9%
CSC(=Nc1ccccc1)c1c(O)n(C)c(=O)n(C)c1=O,-26.3%,-24.3%,56.2µM*,8.3%,?,45.7%
C(#CCN1CCOCC1)COC/C=C/c1ccccc1,-15.0%,?,-0.8%,0.8%,44.7µM*,1.5%
O=C1NC(=O)C2(Cc3ccccc3N3CCCC32)C(=O)N1c1ccc(Cl)cc1 (stereo not given),?,?,-1.5%,12.2%,20µM*,14.8%
COc1ccc(N2C(=O)CC(N3CCC(n4c(=O)[nH]c5ccccc54)CC3)C2=O)cc1 (stereo not given),-5.8%,16.3%,7.8%,3.0%,39.8µM*,56.1%
C=CCN(C)C[C@H]1CN2CC[C@H]1C[C@@H]2CNC(=O)Nc1cccc(C#N)c1,nt,60.6%[176 µM],nt,nt,nt,nt
CCOC(=O)c1ccc(N=C(C)c2c(O)[nH]c(=O)[nH]c2=O)cc1,-10.3%,?,-24.2%,-11.2%,nt,11.6%
O=Nc1c(O)c2ccccc2c2ccccc12,56.2µM*,-3.5%,nt,nt,nt,?
CCC(=NCc1cc(OC)cc(OC)c1)c1c(O)n(C)c(=O)n(C)c1=O,-22.5%,21.9%,50.1µM*,-5.0%,-28.5%[59 µM],26.0%
O=[N+]([O-])/C=C/c1c(Cl)cccc1Cl,39.8µM*,1.8%,nt,nt,nt,3.0%
CC(C)(C)c1cc(C=C(C#N)C#N)cc(Br)c1O,nt,-5.2%[57.4 µM],nt,nt,nt,nt
SMILES,JMJD2A Tudor inh,12-LOX inh,Sfp PPTase inh,BAZ2B block,G9a inh,HP1b chromo inh
CC(C)Cc1[nH]c(=O)c(C#N)c2c1CCC2,-19.2%,184.5%[57.4 µM],-0.3%,-1.2%,4.3%,25.9%
Cc1cccc(-n2nnnc2C2(NC(C)C)CCCCC2)c1,nt,7.8%,nt,nt,nt,nt
Cc1cccc(-n2c(-c3cccs3)nc3ccccc3c2=O)c1,?,?,4.2%,79.4µM*,0.1%[59 µM],12.7%
Cc1ccc(N)cc1C,-12.4%,-11.5%,nt,nt,nt,19.2%
Cc1ccc(S(=O)(=O)N2CCCCC2)cc1NC(=O)CN1CC=C(c2ccccc2)CC1,-31.1%,12.2%,19.4%,-4.6%,-11.3%[59 µM],4.4%
CC[C@H](C)/C=C(C)/C=C/C1=CC2=C(Cl)C(=O)[C@](C)(OC(C)=O)C(=O)C2=CO1,79.4µM*,nt,nt,nt,nt,?
CC1N(C)c2cc(NC(=O)c3ccco3)c(P(=O)(Nc3ccc([N+](=O)[O-])cc3)N3CCOCC3)cc2C1(C)C (stereo not given),?,-4.9%,12.7%,?,50.1µM*,?
COc1ccccc1N1CCN(Cc2ccccc2Cl)CC1,3.16µM*,-14.8%,-17.7%,35.5µM*,14.1µM*,-45.2%
O=C(NCc1ccccc1)[C@H]1CN2CCC1C[C@@H]2Cn1cc(CC2CCCCC2)nn1 (stereo not given in full),nt,20.5%[176 µM],nt,nt,nt,nt
COc1cc(C)cc2oc(=O)c(CC(=O)N3CCN(CCc4ccccn4)CC3)c(C)c12,nt,-2.3%,nt,nt,nt,nt
CCC(=NCc1ccc2c(c1)OCO2)c1c(O)n(C)c(=O)n(C)c1=O,-6.1%[57.1 µM],?,8.7%,3.6%,?,45.6%
O=C1NC(=O)N(CCC2=CCCCC2)C(=O)/C1=C\c1cccs1,?,?,50.1µM*,?,?,24.0%
O=C(NCc1ccncc1)C1CNCC12CCOCC2 (stereo not given),nt,4.6%,nt,nt,nt,nt
O=C(O)CC[n+]1ccc(-c2cc[n+](CCC(=O)O)cc2)cc1,nt,14.1µM*,nt,nt,nt,nt
CN1C(=O)C(=Cc2ccccc2OCc2ccccc2Cl)C(=O)N(C)C1=O,96.0%,?,50.1µM*,51.2%,30.4%[59 µM],101.1%
CCC(CC)c1cc([C@H]2CN3CC[C@H]2C[C@@H]3COC(=O)Nc2ccc(C(C)(C)C)cc2)nc(-c2ccncc2)n1,nt,50.1µM*,nt,nt,nt,nt
Cc1c(N=Cc2c(O)n(C3CCCCC3)c(=O)[nH]c2=O)c(=O)n(-c2ccccc2)n1C,-9.2%,-2.3%,-10.2%,3.8%,?,35.4%
Cc1c(C(=O)NCCC2=CCCCC2)oc2ccc(S(=O)(=O)N3CCC4(CC3)OCCO4)cc12,-19.9%,0.0%,1.2%,2.6%,50.1µM*,21.8%
Cc1cc(/C=C2\C(=O)NC(=O)N(c3ccc(Br)cc3)C2=O)c(C)n1-c1cc(C(=O)O)cc(C(=O)O)c1,22.4µM*,?,-1.8%,56.2µM*,20µM*,?
Cn1c(O)c(/C=C2\C=Nc3ccccc32)c(=O)n(C)c1=O,-5.3%,-18.5%,22.4%,-18.4%,?,15.9%
N#C/C(=C\c1ccccc1)C(=O)Nc1ccc(Br)cc1C(=O)c1ccccc1,nt,4.0%,nt,nt,nt,nt
COc1ccc(/C=C2/C(=O)N(Cc3ccco3)C(=O)N(C(C)C)C2=O)cc1,-30.6%,?,-17.7%,-34.9%,?,-2.3%
Cc1nn(C)c(C)c1P(=S)(c1c(C)nn(C)c1C)N(C)C,-11.0%,?,-12.6%,-29.7%,14.1µM*,-4.2%
CCC(CC)c1cc([C@H]2CN3CC[C@H]2C[C@@H]3CNS(=O)(=O)c2cccs2)nc(-c2ccncc2)n1,nt,22.4%,nt,nt,nt,nt
O=Cc1cccc2ccccc12,nt,-26.1%,nt,nt,nt,nt
O=C1NC(=O)C(=Cc2ccccc2OCCOc2ccc([N+](=O)[O-])cc2)C(=O)N1,89.1µM*,nt,50.1µM*,?,15.8µM*,26.1%

# High-throughput results: PubChem BioAssay, National Center for Advancing Translational Sciences (NCATS)
